Source: PubChem
This is a sample that favours compounds with a hit; in the whole collection about 2% have one here.
Six1-Eya2 inh = qHTS Assay for Inhibitors of the Six1/Eya2 Interaction; Homeobox protein SIX1 (Homo sapiens) + Protein phosphatase EYA2 (Homo sapiens), …; AlphaScreen GST-Six1/His-Eya2 binding, biochemical; hits give low values; activity change, % (no concentration beside the values); actives 0.56% (n = 360,000); AID 651725, 2012
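Six1/Eya2 binding was read as AlphaScreen signal after compounds were pinned into GST-Six1 plus His-tagged Eya2 (5X stock 250/500 nM) in pH 8.0 Tris/NaCl/TCEP buffer, beads added, then incubated 1 h, 37 C, dark.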
KDM4E inh = qHTS Assay for Inhibitors of Human Jumonji Domain Containing 2E (JMJD2E) | JMJD2E catalytic domain, FDH-coupled NADH fluorescence (FDH is formaldehyde dehydrogenase) | actives 1.6% (n = 230,000) | Potency, µM (titrated, usually from 57.1 µM), for the others: top-dose activity change, negative = inhibition, actives largely listed as inhibitors | Lysine-specific demethylase 4E (Homo sapiens), B2RXH2; active means well fitted inhibition curve with a large enough effect, not every such curve was filed as active; inconclusive means small, poorly fitted or top-dose-only effect, or another doubt; inactive means no such curve, though single readings can be large or run the other way;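 further: potency means the concentration at half of the fitted maximal effect; 0% = wells with enzyme and -100% = buffer wells without enzyme; nearly all actives have a fitted effect of over 50% in size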
KCNH2 3.1 inh = qHTS for Inhibitors of KCHN2 3.1: Mutant qHTS | Potassium voltage-gated channel subfamily H member 2, brain isoform KCNH2 3.1 (human) | U2OS KCNH2 3.1, thallium flux FluxOr; hits give low values | activity change, % (tested at about 1.8 µM) | actives 0.95% (n = 340,000) | AID 720553, 2013;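 active means maximum activity change below -70%; inconclusive means maximum activity change from -70% to -50%; inactive means maximum activity change above -50%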;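 further: thallium influx rate constant from kinetic fluorescence after stimulation buffer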
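Thallium flux via FluxOr fluorescence (Red40 quencher, 45 min loading) in U2OS cells virally expressing the KCNH2 3.1 isoform (1.77 x 10^8 /mL virus, overnight at 37 C). Rate constants from 2-min kinetic reads post-stimulation, normalised to positive and negative controls.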
hERG WT inh = qHTS for Inhibitors of KCHN2 3.1: Wildtype qHTS | Voltage-gated inwardly rectifying potassium channel KCNH2 (Homo sapiens), Q12809 | U2OS, BacMam KCNH2, thallium flux FluxOr; hits give low values | activity change, % at 1.84 µM | actives 0.37% (n = 340,000);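 active means maximum activity change below -70%; inconclusive means maximum activity change between -70% and -50%; inactive means maximum activity change above -50%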
Target sequence (Q12809 whole entry, looked up): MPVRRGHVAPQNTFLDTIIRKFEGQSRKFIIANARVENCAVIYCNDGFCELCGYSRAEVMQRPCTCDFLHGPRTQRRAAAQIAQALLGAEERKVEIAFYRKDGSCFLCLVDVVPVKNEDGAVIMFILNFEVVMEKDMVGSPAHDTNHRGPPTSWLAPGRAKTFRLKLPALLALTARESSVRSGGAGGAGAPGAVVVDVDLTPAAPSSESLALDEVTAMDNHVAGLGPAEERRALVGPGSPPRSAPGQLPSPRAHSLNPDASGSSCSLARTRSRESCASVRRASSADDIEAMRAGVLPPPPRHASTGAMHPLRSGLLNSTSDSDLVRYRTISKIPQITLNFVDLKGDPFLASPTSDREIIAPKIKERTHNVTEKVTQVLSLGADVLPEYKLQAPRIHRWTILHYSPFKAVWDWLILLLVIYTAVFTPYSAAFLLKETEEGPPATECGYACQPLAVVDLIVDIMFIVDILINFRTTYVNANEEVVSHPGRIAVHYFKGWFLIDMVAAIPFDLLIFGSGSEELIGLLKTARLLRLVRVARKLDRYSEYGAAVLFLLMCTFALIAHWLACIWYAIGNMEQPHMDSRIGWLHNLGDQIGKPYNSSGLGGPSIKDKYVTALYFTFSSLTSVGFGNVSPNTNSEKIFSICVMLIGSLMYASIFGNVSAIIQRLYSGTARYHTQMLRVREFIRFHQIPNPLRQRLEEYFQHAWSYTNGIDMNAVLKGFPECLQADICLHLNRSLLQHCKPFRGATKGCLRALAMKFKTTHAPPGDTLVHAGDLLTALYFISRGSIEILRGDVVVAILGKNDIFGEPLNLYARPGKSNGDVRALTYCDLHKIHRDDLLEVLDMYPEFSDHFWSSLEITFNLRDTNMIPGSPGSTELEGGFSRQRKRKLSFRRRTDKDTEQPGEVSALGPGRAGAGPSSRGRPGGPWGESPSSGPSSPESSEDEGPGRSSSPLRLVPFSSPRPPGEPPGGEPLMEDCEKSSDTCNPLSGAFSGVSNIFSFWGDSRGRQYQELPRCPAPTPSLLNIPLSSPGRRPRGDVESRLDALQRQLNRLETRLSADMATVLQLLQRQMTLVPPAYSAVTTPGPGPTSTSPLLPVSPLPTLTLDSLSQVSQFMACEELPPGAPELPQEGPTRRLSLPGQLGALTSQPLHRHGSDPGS
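U2OS cells transduced with wild-type KCNH2 virus are loaded with FluxOr dye for 45 min, and thallium flux is measured in kinetic reads before and after stimulation buffer. Rate constants are normalized to DMSO controls.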
CtBP-E1A blk = qHTS Assay for Inhibitors of the CtBP/E1A Interaction; CtBP / adenovirus E1A interaction (AlphaScreen); actives 0.49% (n = 340,000); AlphaScreen GST-E1A/His-CtBP binding, 1536-well; hits give low values; activity change, % (test concentration not listed)
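GST-E1A and His-tagged CtBP (125 nM each as 5X stock) were preincubated with pin-transferred compound for 2 h at 37 °C in the dark, then glutathione donor and nickel acceptor beads were added for 1 h before AlphaScreen reading.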
* hit, by the source's call; ? = inconclusive; . = not tested or not shown; ! = a repeat was not active. Unless noted, no stated cut-off is given here; in the data, active means activity change below about -65%; inconclusive means mostly about -30% to -63%; inactive means weaker than that. Unless noted, on the % scale 0 is the no-effect control and ±100 the full control effect.

SMILES	Six1-Eya2 inh	KDM4E inh	KCNH2 3.1 inh	hERG WT inh	CtBP-E1A blk
O=c1c2ccc(Cl)cc2[nH]c(=S)n1CCCN1CCOCC1	-14.8	6.8%	2.7	1.7	-19.7
Cc1c(C(=O)CN2CCN(c3ccccc3)CC2)c2ccccc2n1C	-14.7	.	-9.8	?	-6.2
COC(=O)[C@@]1(Cc2ccc(F)cc2)[C@@H]2[C@@H](CC(=O)[C@H]2CC(=O)C(=O)N(C)C)CN1C(=O)c1ccccc1	2.9	15.8µM*!	15.3	-8.2	4.8
Cc1ccc(CNC(=O)C2CCN(c3nn4c(=O)cc(C)nc4s3)CC2)cc1	?	.	-1.8	-3.6	?
C=CCOc1ccc(CN(C)CC(O)COc2ccc(CCC(C)=O)cc2)cc1 (stereo unspecified)	6.3	.	-4.0	32.4	1.1
Cc1ccc(S(=O)(=O)/N=C2\C=C(Nc3cccc(C(=O)O)c3)C(=O)c3ccccc32)c(C)c1	?	.	-1.6	-1.0	-81.9*
CSc1ccc(OC2CCN(Cc3ccccc3)CC2)cc1	-26.2	-27.5%	-89.2*	?	-6.0
O=C1CC(c2ccco2)CC(O)=C1C=Nc1cc(Cl)ccc1O (stereo unspecified)	-8.6	28.2µM*	2.9	2.4	-7.4
Cc1ccc(Nc2nc(CSc3nnc(-c4ccccc4)n3C)cs2)cc1	-19.2	8.8%	-10.3	-19.9	-19.9
O=C(NCc1ccc(Cl)cc1)c1cccc(NC2=NC3CS(=O)(=O)CC3S2)c1 (stereo unspecified)	-1.0	.	0.2	-3.1	1.6
Cc1cc(/C=C\c2ccccc2)nc2ccccc12	11.2	?	-188.7*	-28.0	-11.2
CCOc1ccccc1N1CSC2=C(C#N)C(c3c(OC)ccc4ccccc34)CC(=O)N2C1 (stereo unspecified)	-1.1	7.94µM*	-3.2	-8.8	-6.3
O=S(=O)(NC1CCCCC1N1CCCCC1)c1ccccc1 (stereo unspecified)	7.6	.	6.2	-2.0	3.4
Cc1nc2cc(Nc3nnc(-c4ccccc4)c4ccccc34)ccc2n1C	-26.6	2.6%	-6.0	0.2	-24.0
NC(c1csc(Nc2nncc3ccccc23)n1)c1ccccc1Cl (stereo unspecified)	-2.2	.	.	.	-3.5
CC(C)CN1CCC(=O)N([C@H](COc2ccccc2)Cc2ccccc2)CC1	3.0	.	-89.6*	-13.0	-12.0
CC1CC(NNC(=O)c2ccccc2)=Nc2ccccc2N1C (stereo unspecified)	2.3	-5.7%	6.4	-4.4	2.5
O=C(COC(=O)C1CC2C=CC1C2)Nc1cccc(S(=O)(=O)N2CCOCC2)c1 (stereo unspecified)	10.9	-4.3%	-104.3*	1.6	0.1
CC(Oc1ccc(F)cc1)C(=O)Nc1nc(-c2ccccn2)cs1 (stereo unspecified)	-28.2	.	-1.1	2.4	-79.2*
Cc1cc(/C=N/NC(=O)c2cccc(N(C)C)c2)c(C)n1-c1cc(C(=O)O)cc(C(=O)O)c1	-67.5*	25.1µM*	-0.9	1.2	?
O=C(Nc1cccc(NC(=O)c2ccc(-c3ccc(Br)cc3)o2)c1)c1ccccc1	3.3	-29.6%	-93.7*	-4.1	9.5
Cc1ccccc1NC(=O)COC(=O)c1ccc2c(c1)C(=O)N(CCCN1CCOCC1)C2=O	9.7	.	12.6	5.2	4.1
CC1(C)Cc2c(cnn2-c2cccc(F)c2)C(NC(=O)c2csnn2)C1 (stereo unspecified)	-7.4	.	?	-74.0*	-9.4
CSc1nsc(/C=C/Nc2ccc(F)cc2F)c1C#N	-3.0	?	-6.4	-0.2	-13.8
CCC(=O)NCCn1ccc2ccccc21	0.7	-8.4%	-4.8	-139.9*	3.8
CN(C(=O)c1cccc(NC(=O)Cc2cccc(NC(=O)C3CCN(C(=O)C4CC4)CC3)c2)c1)C1CC1	1.1	.	-3.0	3.2	2.4
